BAZ2B block: BAZ2B (human) inhibition; Q9UIF8; AlphaScreen BAZ2B-H3K14Ac peptide displacement; Potency, µM (doses to about 114 µM), hits mostly inhibitors; 4.4% of 360,000 active; AID 504333; note: nearly all actives have a fitted effect of over 60% in size
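AlphaScreen displacement of biotin-H3(5-23)K14Ac peptide (50 nM final) from BAZ2B (50 nM final) in PBS pH 7.4, 0.01% Tween-20; complex preformed 30 min RT, then compounds (top 110 uM) 30 min RT, beads 20 min dark.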
G9a inh: G9a (human) methyltransferase inhibition; Q96KQ7; G9a H3K9 monomethylation, AlphaScreen, 2 h; Potency, µM (series often up to 102 µM), usual class: inhibitors; 8.8% of 350,000 active; AID 504332; note: nearly all actives have a fitted effect of over 75% in size
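Chemiluminescent proximity detection of H3K9 monomethylation, read after 10 min bead incubation in the dark. Reaction: 20 nM G9a, 500 nM biotin-H3K9 peptide, 20 uM SAM cofactor, 2 h, room temperature, following 15 min enzyme-compound preincubation.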
ALOX12 inh: inhibitors of human 12S-lipoxygenase ALOX12. P18054. purified 12hLO, xylenol orange hydroperoxide absorbance. Potency, µM (highest dose often 108 µM), usual class: inhibitors. 1.1% of 580,000 active
Target sequence (P18054 whole entry, looked up): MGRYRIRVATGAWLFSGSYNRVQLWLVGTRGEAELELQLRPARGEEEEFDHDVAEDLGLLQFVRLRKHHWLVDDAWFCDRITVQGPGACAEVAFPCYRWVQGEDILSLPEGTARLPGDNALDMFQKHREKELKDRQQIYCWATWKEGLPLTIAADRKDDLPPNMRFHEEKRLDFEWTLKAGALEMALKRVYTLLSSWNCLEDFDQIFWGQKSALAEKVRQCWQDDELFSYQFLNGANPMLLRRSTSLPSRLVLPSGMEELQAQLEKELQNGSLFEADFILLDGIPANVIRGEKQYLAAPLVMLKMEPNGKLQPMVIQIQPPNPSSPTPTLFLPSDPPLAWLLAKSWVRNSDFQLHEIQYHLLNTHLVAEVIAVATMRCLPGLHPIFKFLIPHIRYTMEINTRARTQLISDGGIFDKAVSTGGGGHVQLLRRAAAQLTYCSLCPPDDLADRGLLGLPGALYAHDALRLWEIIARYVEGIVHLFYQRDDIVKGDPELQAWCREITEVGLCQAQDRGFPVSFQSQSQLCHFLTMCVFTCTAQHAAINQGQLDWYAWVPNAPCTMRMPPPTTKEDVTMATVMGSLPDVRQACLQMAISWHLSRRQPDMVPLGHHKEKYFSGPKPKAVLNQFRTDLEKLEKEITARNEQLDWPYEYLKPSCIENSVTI
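Purified human 12hLO (150 nM final) in 25 mM Hepes, 0.01% Triton X-100, pH 7.0 was preincubated 15 min at room temperature with compound. Then 40 uM arachidonic acid was added, 30 min. Hydroperoxide was read by Fe-XO absorbance ratio 573/405 nm.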
HP1b binding inh: inhibitors of HP1-beta chromodomain binding to methylated histone tails | Potency, µM (series often up to 114 µM), hits mostly inhibitors | 0.56% of 390,000 active | P83916 | AlphaScreen HP1-beta / biotin-H3K9me3 peptide binding | AID 540317; note: nearly all actives have a fitted effect of over 70% in size
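AlphaScreen: HP1-beta (50 nM) preformed 30 min with biotin-H3(1-18)K9me3 peptide (50 nM) in PBS pH 7.4, 0.01% Tween-20. Compound added for 30 min at RT, then streptavidin donor/nickel chelate acceptor beads (10 ug/mL) for 30 min.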
PLK1 PBD block: inhibitors of human PLK1 polo-box domain binding | P53350 | Plk1 PBD binding of FITC phosphopeptide, fluorescence polarization | Potency, µM, usual class: inhibitors | 2.8% of 360,000 active | AID 720504; note: series mostly up to about 57 µM; nearly all actives have a fitted effect of over 65% in size
JMJD2A Tudor: JMJD2A Tudor domain (human) inhibition. AlphaScreen JMJD2A-Tudor / H3K4me3 peptide binding. O75164. Potency, µM (doses to about 114 µM), usual class: inhibitors. 4.4% of 390,000 active; note: nearly all actives have a fitted effect of over 50% in size
Large screens that a line does not name were inactive. A selection: hits, their analogues and other compounds. The true share with any hit is near 9%. Calls come from the whole dose curve; as a rule, active = well fitted curve in the direction sought with a large enough effect; inconclusive = small, poorly fitted or top-dose-only effect, or another doubt; inactive = no such curve, though single readings can be large; an effect the other way counts as inactive or inconclusive.

Cc1ccc(CN=Cc2[nH]c3ccc(Br)c(Cl)c3c2O)cc1	BAZ2B block inconclusive, G9a inh 28µM, ALOX12 inh inconclusive, HP1b binding inh 45µM, JMJD2A Tudor 50µM
CCOc1ccccc1NC(=O)c1cccc2ccccc12	none
O=C(NC(=S)Nc1cccc2ncccc12)c1ccccc1	G9a inh inconclusive, ALOX12 inh inconclusive
CC(=O)NN1C(=O)c2ccccc2NC1c1ccccc1O (configuration not stated)	none
O=C(Nc1nnc(-c2ccc3c(c2)CCCC3)o1)c1c(F)cccc1F	G9a inh inconclusive
Cc1ccc(C(=O)N2CCN(c3cnn(C)c(=O)c3Cl)CC2)cc1	none
CCOC(=O)c1c(NC(=S)Nc2ccccc2)sc(C)c1C	G9a inh inconclusive, PLK1 PBD block 27µM
O=C(NN1C(=O)C2C3C=CC(O3)C2C1=O)c1cccc(O)c1 (configuration not stated)	G9a inh 7.94µM
O=C(O)CC(NCc1ccco1)C(=O)OCCc1ccccc1 (configuration not stated)	G9a inh 32µM, ALOX12 inh inconclusive, JMJD2A Tudor 6.3µM
Cc1cc(C)c(Sc2ccccc2C(=O)O)c(C)c1	none (no result: BAZ2B block, G9a inh, HP1b binding inh, PLK1 PBD block, JMJD2A Tudor)
O=[N+]([O-])c1cccnc1N1CCCCC1	JMJD2A Tudor inconclusive
O=C1C2C3c4ccccc4C(c4ccccc43)[C@@H]2C(=O)N1c1ccccn1 (some centres not stated)	none (no result: G9a inh)
CC(=O)Nc1ccc2c(c1)CCc1ccccc1-2	none
O=C(NNC(=S)Nc1cccc(C(F)(F)F)c1)c1ccccc1Cl	G9a inh 3.2µM, ALOX12 inh inconclusive, PLK1 PBD block inconclusive
CN(C)CCn1c(=O)n(CCO)c(=O)c2c3c(sc21)COC(C)(C)C3	none (no result: BAZ2B block, G9a inh, HP1b binding inh, PLK1 PBD block, JMJD2A Tudor)
O=C(CSCC(=O)Nc1ccccc1)N/N=C/c1c(O)ccc2ccccc12	G9a inh 1.58µM, ALOX12 inh inconclusive
COc1ccc(/C=N/n2c(-c3ccco3)nc3ccccc3c2=O)cc1	none
CCOC(=O)c1sc(N=NC2=C(O)CCCC2=O)c(C(=O)OCC)c1C	BAZ2B block 13µM, G9a inh 14µM, ALOX12 inh inconclusive, HP1b binding inh inconclusive, JMJD2A Tudor 25µM
CCOC(=O)N1CCN(C(=O)c2ccc3c(c2)N(Cc2ccc(F)cc2)CCS3)CC1	BAZ2B block inconclusive, JMJD2A Tudor inconclusive
Cc1ccc(CNC(=O)COC(=O)c2cncc(Br)c2)cc1	G9a inh inconclusive
CCc1cccc(NS(=O)(=O)c2c(C)nc3scc(C)n3c2=O)c1	G9a inh 28µM
O=C(CSc1nc2ccccc2c(=O)n1CCC(=O)N1CCN(c2ccccc2)CC1)NCC1CCCO1 (configuration not stated)	PLK1 PBD block inconclusive, JMJD2A Tudor 56µM
Cc1ccc(-n2c(N)c(-c3nc4ccccc4n3C)sc2=S)cc1	BAZ2B block inconclusive, G9a inh 3.5µM, HP1b binding inh inconclusive, PLK1 PBD block 5.3µM, JMJD2A Tudor inconclusive
COc1c(F)cccc1C1=CC(=O)C[C@H](c2ccc3c(c2)OCO3)C1	none
CN(C)CCCN(C(=O)c1ccc2c(c1)OCCO2)c1nc2ccccc2s1	ALOX12 inh inconclusive (no result: PLK1 PBD block)
C/C=C/c1ccc(OCCn2cncn2)c(OC)c1	BAZ2B block 50.1µM, G9a inh 14.1µM, ALOX12 inh inconclusive, HP1b binding inh inconclusive, JMJD2A Tudor 39.8µM
Cc1cccc(OCCCCn2c(C3CC(=O)N(c4ccc(C)cc4C)C3)nc3ccccc32)c1 (configuration not stated)	BAZ2B block inconclusive, G9a inh inconclusive, ALOX12 inh 18µM, JMJD2A Tudor inconclusive (no result: PLK1 PBD block)
CC(=O)c1cccc(NC(=S)NC(=O)Cc2ccccc2)c1	BAZ2B block inconclusive, G9a inh 22µM
CC(=O)c1ccc(NS(=O)(=O)c2cc3c(cc2C)N(C)CCO3)cc1	BAZ2B block inconclusive, G9a inh inconclusive, PLK1 PBD block 24µM, JMJD2A Tudor inconclusive
CC(C)(C)n1nnnc1C(C1CC1)N1CCN(C/C=C/c2ccccc2)CC1 (configuration not stated)	none (no result: BAZ2B block, G9a inh, HP1b binding inh, JMJD2A Tudor)
COCCn1nnnc1C(c1ccc2ncccc2c1)N1CCc2ccccc21 (configuration not stated)	G9a inh 50µM
COc1cccc(C2c3c(ncn(-c4cccc(F)c4)c3=N)Oc3ccc4ccccc4c32)c1 (configuration not stated)	JMJD2A Tudor 50µM (no result: BAZ2B block, G9a inh, ALOX12 inh, HP1b binding inh, PLK1 PBD block)
Nc1cc(C(=O)O)ccc1Sc1ccccc1C(=O)O	G9a inh 4.5µM, ALOX12 inh inconclusive, PLK1 PBD block 11µM
CCOC(=O)c1c(C)[nH]c(C)c1S(=O)(=O)NCc1cc(C)ccc1C	BAZ2B block 50µM, G9a inh inconclusive, JMJD2A Tudor inconclusive
O=C(NNc1nc(-c2ccc(Br)cc2)cs1)c1ccco1	G9a inh 28µM
COc1cc(C(=O)Nc2cc(C)c(O)c(-c3nc4cc(Cl)ccc4o3)c2)cc(OC)c1OC	none (no result: PLK1 PBD block)
COc1ccc(CC(=O)N2N=C(c3cccc(Br)c3)CC2(O)C(F)(F)F)cc1 (configuration not stated)	ALOX12 inh 14µM (no result: BAZ2B block, G9a inh, HP1b binding inh, PLK1 PBD block, JMJD2A Tudor)
CC1=C(c2ccc(F)cc2)S(=O)(=O)N=C1N1CCC(C(=O)NCCc2ccccc2)CC1	ALOX12 inh inconclusive (no result: PLK1 PBD block)
O=C(CCNC(=O)c1ccccc1)Nc1cccnc1	PLK1 PBD block 26.7µM, JMJD2A Tudor 44.7µM
CC(C)N1CC[C@H](c2nnc(-c3ccccc3F)o2)C1	none (no result: BAZ2B block, G9a inh, HP1b binding inh, PLK1 PBD block, JMJD2A Tudor)
COc1cc(OC)cc(C(=O)Oc2c(CN3CCOCC3)cc(Cl)c3cccnc23)c1	BAZ2B block 22.4µM
CN1CCC(NC(=O)C2(C)CCN2Cc2ccc3ccccc3c2)CC1 (configuration not stated)	none (no result: BAZ2B block, G9a inh, HP1b binding inh, JMJD2A Tudor)
O=C(c1ccc2c(c1)N(Cc1cccc(F)c1)C(=O)c1ccccc1S2)N1CCOCC1	ALOX12 inh inconclusive (no result: PLK1 PBD block)
CC1(C)CC(=O)C2=C(C1)NC1=C(C(=O)c3ccccc31)C2c1cccnc1 (configuration not stated)	BAZ2B block inconclusive, G9a inh inconclusive, PLK1 PBD block inconclusive, JMJD2A Tudor inconclusive
CN(CCC#N)C(=O)COC(=O)c1c2c(nc3ccccc13)/C(=C/c1ccco1)CC2	BAZ2B block 44.7µM, G9a inh 22.4µM, ALOX12 inh inconclusive, HP1b binding inh inconclusive, JMJD2A Tudor 89.1µM
O=C(CSc1nnnn1-c1ccc(F)cc1)NC1CCCCC1	HP1b binding inh inconclusive, PLK1 PBD block 27µM, JMJD2A Tudor 79µM
Cc1cc(C)c(C#N)c(Sc2ccccc2N)n1	G9a inh 7.9µM
O=C(CSc1nc2ccc(Cl)cc2[nH]1)NC1CCCC1	BAZ2B block inconclusive, G9a inh 25µM, ALOX12 inh inconclusive
COc1ccc(C2/C=C\CN(CC(C)C)CC(=O)N2Cc2cccc(F)c2)cc1 (configuration not stated)	G9a inh 32µM, ALOX12 inh inconclusive (no result: BAZ2B block)
CCc1ccc(CNc2ccc(O)cc2)cc1	BAZ2B block 40µM, G9a inh inconclusive, PLK1 PBD block 30µM, JMJD2A Tudor 56µM (no result: ALOX12 inh)
C/C=C\C=C/C(=O)Nc1cccc(C2=NOC3(C2)C[C@@H](C(N)=O)N(C(=O)c2ccccc2)C3)c1 (some centres not stated)	G9a inh inconclusive (no result: ALOX12 inh, HP1b binding inh, PLK1 PBD block, JMJD2A Tudor)
O=C(CSc1c2c(nc3ccc(Cl)cc13)CCCC2)N1CCN(c2ccc(Cl)cc2)CC1	none (no result: BAZ2B block, PLK1 PBD block)
Fc1cccc(NC(=S)NNc2ccccc2)c1	BAZ2B block 40µM, G9a inh 50µM, ALOX12 inh inconclusive, HP1b binding inh inconclusive, PLK1 PBD block inconclusive, JMJD2A Tudor 56µM

Bioassay records: PubChem, National Center for Advancing Translational Sciences (NCATS)
